The list is not random: actives were taken first. Their share in the collection is about 9.2%.
FLuc modulator = counter-screen for miR-21 project: firefly luciferase inhibitors or activators; purified FLuc, Km substrates, luminescence inhibition; Potency, µM (doses to about 57.5 µM), usual class: inhibitors; hit rate 6.9% among 360,000; further: nearly all actives have a fitted effect of over 55% in size
Target sequence (P08659 whole entry, looked up): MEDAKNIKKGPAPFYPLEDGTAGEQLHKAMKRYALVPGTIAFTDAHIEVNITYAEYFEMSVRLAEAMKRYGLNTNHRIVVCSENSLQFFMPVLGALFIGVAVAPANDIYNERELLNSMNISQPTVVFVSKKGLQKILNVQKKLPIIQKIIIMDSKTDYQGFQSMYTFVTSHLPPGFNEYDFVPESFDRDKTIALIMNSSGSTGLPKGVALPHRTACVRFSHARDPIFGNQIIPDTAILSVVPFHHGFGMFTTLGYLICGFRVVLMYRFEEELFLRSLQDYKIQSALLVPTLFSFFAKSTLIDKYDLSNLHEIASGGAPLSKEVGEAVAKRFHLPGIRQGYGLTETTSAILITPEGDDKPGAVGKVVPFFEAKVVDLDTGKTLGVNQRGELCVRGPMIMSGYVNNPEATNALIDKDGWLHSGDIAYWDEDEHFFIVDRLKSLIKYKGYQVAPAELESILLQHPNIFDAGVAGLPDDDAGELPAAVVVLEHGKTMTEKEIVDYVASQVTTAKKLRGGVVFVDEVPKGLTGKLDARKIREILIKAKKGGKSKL
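Biochemical qHTS of compounds, final roughly 60 µM downward over six points, against 10 nM purified firefly luciferase using Km concentrations of substrates (10 uM D-luciferin, 10 uM ATP) in Tris acetate pH 7.5 buffer; luminescence output.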
SMN2 splice up = increases expression of the SMN2 splice variant. HEK293 SMN2-luciferase splicing reporter, luminescence, 30-36 h. Potency, µM (top dose mostly 46.1 µM), actives largely listed as activators. hit rate 2.8% among 210,000; further: nearly all actives have a fitted effect of over 55% in size
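HEK293 cells carry an SMN2 […]–luciferase reporter in which exon 7 inclusion puts luciferase in frame. Cells were plated 10-12 h before compound addition, then incubated 30-36 h at 37C. ONE-Glo luminescence was read; sodium butyrate at 4.5 mM final served as control.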
ELG1 genotoxic = induces genotoxicity in HEK293T cells with luciferase-tagged ELG1; hit rate 1.3% among 330,000; AID 504466; Potency, µM (highest dose often 46 µM), hits mostly activators; HEK293T ELG1-luciferase reporter, luminescence, 16 h; further: nearly all actives have a fitted effect of over 60% in size
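Reporter readout depends on ELG1 protein level, which increases with genetic stress. After 16 hr compound exposure at 37 °C, luciferase activity was quantified using ONE-Glo.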
Rab9 prom act = Rab9 promoter activation. Potency, µM (doses to about 9.22 µM), actives largely listed as activators. AID 485297. Huh7 Rab9 promoter-luciferase reporter, luminescence, 24 h. hit rate 2.8% among 320,000; further: nearly all actives have a fitted effect of over 60% in size
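Measured in stably transfected Huh7 cells bearing a Rab9 promoter–luciferase construct: 24 h compound treatment at 37 °C, followed by luminescence detection.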
NPC1 promoter act = NPC1 promoter activation; Huh7 NPC1 promoter luciferase reporter, 24 h; AID 485313; hit rate 2.4% among 320,000; Potency, µM (doses to about 9.22 µM), actives largely listed as activators; further: nearly all actives have a fitted effect of over 60% in size
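NPC1 promoter–luciferase Huh7 cells; 24 h compound; luminescence.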
ELG1 DNA repair = inhibitors of ELG1-dependent DNA repair in HEK293T cells; HEK293T ELG1-luciferase reporter, luminescence, 16 h; DNA damage induced by 5-fluorouridine; Potency, µM (series often up to 46.1 µM), hits mostly inhibitors; AID 504467; hit rate 2.3% among 330,000; further: nearly all actives have a fitted effect of over 55% in size
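Step one: seed 2,000 cells per well. Step two: pin-transfer compound or DMSO alongside 5-fluorouridine. Step three: incubate 16 hr, 37 °C, 5% CO2. Step four: add ONE-Glo, wait 30 min, read luminescence.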
Each line names hits and unclear results; the compound was inactive in the other large screens. The call rests on the fitted dose curve; in most records, active means well fitted curve in the direction sought with a large enough effect; inconclusive means small, poorly fitted or top-dose-only effect, or another doubt; inactive means no such curve, though single readings can be large; an effect the other way counts as inactive or inconclusive.

CCC(=O)Nc1cccc(C(=O)/C=C/c2ccc(F)cc2)c1	FLuc modulator 15µM
CCCOc1ccc(-c2nc(N3CCN(C)CC3)c3ccccc3n2)cc1	FLuc modulator 4.78µM, ELG1 genotoxic inconclusive, Rab9 prom act 3.16µM, NPC1 promoter act inconclusive, ELG1 DNA repair inconclusive (no result: SMN2 splice up)
CC(=O)c1cccc(NC(=O)Nc2cccs2)c1	FLuc modulator 19µM
CC(=O)O[C@]1(C(C)=O)CC[C@H]2C3C=C(Cl)C4=CC(=O)[C@@H]5C[C@H]5[C@]4(C)C3CC[C@@]21C (stereo partly drawn)	none (no result: FLuc modulator, ELG1 genotoxic, Rab9 prom act, NPC1 promoter act, ELG1 DNA repair)
O=C(COc1ccc2ccccc2c1Br)Nc1ccncc1	FLuc modulator 12µM (no result: SMN2 splice up)
Cc1ccc(C(=O)CNc2ccc(Br)cc2)cc1	ELG1 DNA repair inconclusive
CSCC[C@@H](C(=O)Nc1ccc2c(c1)OCCO2)N1Cc2ccccc2C1=O	FLuc modulator 19µM, ELG1 genotoxic inconclusive, ELG1 DNA repair inconclusive
O=C(/C=C/c1ccc2c(c1)OCO2)Nc1c(C(=O)O)[nH]c2ccccc12	FLuc modulator 7.57µM
Cc1ccc(-c2nn(CC(=O)NC3CCCCC3)c3c2cnc2ccccc23)cc1	none (no result: SMN2 splice up, ELG1 genotoxic, Rab9 prom act, NPC1 promoter act, ELG1 DNA repair)
O=C(CNC(=O)C1CCCCC1)Nc1ccc(Cl)cc1	SMN2 splice up 11µM, ELG1 genotoxic inconclusive, ELG1 DNA repair inconclusive
Cn1c(Cc2cccs2)nnc1SCC(=O)N1CCCc2ccccc21	ELG1 DNA repair inconclusive
Cc1ccc(-c2noc(CN3C(C)CCCC3C)n2)cc1 (stereo not drawn)	FLuc modulator inconclusive, ELG1 genotoxic 20.6µM
CC(C)Cn1c(=O)c2ccccc2n2c(CCC(=O)Nc3cccc(Cl)c3)nnc12	none (no result: ELG1 genotoxic, Rab9 prom act, NPC1 promoter act, ELG1 DNA repair)
CCC(=O)NC(=S)Nc1cccc(NC(=O)c2ccc(Cl)cc2Cl)c1	FLuc modulator 12µM
CS(=O)(=O)c1ccc(-c2cccc(NC(=O)COc3ccc(Cl)cc3)c2)nn1	ELG1 DNA repair inconclusive (no result: SMN2 splice up)
CCOc1ccccc1-c1nc(-c2ccc(C)nc2OC)no1	FLuc modulator 9.53µM, SMN2 splice up inconclusive, ELG1 genotoxic inconclusive, Rab9 prom act 3.16µM, NPC1 promoter act 4.47µM, ELG1 DNA repair inconclusive
N#CCc1nn2c3c(cnc2c1C#N)C(=O)CCC3	none
COc1ccccc1N(C)S(=O)(=O)c1ccc(C(=O)OCC(=O)N(C(C)C)C(C)C)cc1	none
COC1CCN(C(=O)C2CCC(=O)N(C3CCCCCC3)C2)CC1 (stereo not drawn)	FLuc modulator 17µM, ELG1 genotoxic inconclusive, Rab9 prom act inconclusive, NPC1 promoter act inconclusive, ELG1 DNA repair inconclusive (no result: SMN2 splice up)
Cc1cccc(-c2cc(C(=O)Nc3ccc4c(c3)OCCO4)c3ccccc3n2)c1	FLuc modulator 6.7µM, ELG1 DNA repair inconclusive
Cc1ccc(OCCN2CCN(C(=O)CCC(=O)Nc3nnc(CC(C)C)s3)CC2)cc1	ELG1 DNA repair 2.59µM (no result: SMN2 splice up)
O=C(CN1CCN(Cc2ccccc2)CC1)N1CCCCCC1	none
CCOc1ccc(Cl)cc1CN1CCOCC1	none
COc1cc2c(cc1OC)CN(C(=O)Nc1ccccc1Cl)CC2	FLuc modulator inconclusive (no result: SMN2 splice up)
CCCCN(C)CCNC(=O)c1c2c(nc3ccccc13)C(=O)N(C1CCCCC1)C2	none (no result: SMN2 splice up, ELG1 genotoxic, Rab9 prom act, NPC1 promoter act, ELG1 DNA repair)
Nc1nc(-c2cccs2)cs1	FLuc modulator inconclusive, NPC1 promoter act inconclusive, ELG1 DNA repair inconclusive
CN(C)C=NC(=O)c1cc(C(=O)c2ccc(C(C)(C)C)cc2)c[nH]1	FLuc modulator 9.53µM, SMN2 splice up 3.16µM, ELG1 genotoxic 2.91µM, Rab9 prom act 1.12µM, NPC1 promoter act 1.12µM, ELG1 DNA repair inconclusive
Cc1cccc(C(=O)NNC(=O)c2csc(N3CCOCC3)n2)c1C	ELG1 DNA repair inconclusive (no result: SMN2 splice up)
CC(=O)Nc1cccc(NC(=O)c2cccc(-c3ccc(O)cc3)c2)c1	FLuc modulator 9.5µM, ELG1 DNA repair inconclusive (no result: SMN2 splice up)
COC(=O)c1cccc(NC(=O)c2cc3ccccc3o2)c1	FLuc modulator 2.1µM, Rab9 prom act 0.71µM, NPC1 promoter act 0.71µM, ELG1 DNA repair inconclusive (no result: SMN2 splice up)
Cc1nc2ccc(C(=O)Nc3ccccc3Cl)cc2s1	FLuc modulator 17µM, ELG1 genotoxic inconclusive, Rab9 prom act 1.1µM, NPC1 promoter act 2.5µM, ELG1 DNA repair inconclusive (no result: SMN2 splice up)
O=C(CN1C(=O)c2ccc([N+](=O)[O-])cc2C1=O)NCC1CCCO1 (stereo not drawn)	none (no result: SMN2 splice up)
CCOC(=O)c1ccccc1NC(=O)CSc1cn(CC(=O)N2CCOCC2)c2ccccc12	none (no result: SMN2 splice up, ELG1 genotoxic, Rab9 prom act, NPC1 promoter act, ELG1 DNA repair)
Cc1cc(NC(=O)CSc2nc3ccccc3cc2C#N)no1	FLuc modulator inconclusive, Rab9 prom act inconclusive, NPC1 promoter act inconclusive, ELG1 DNA repair inconclusive (no result: SMN2 splice up)
Cn1c(=O)cc(C(=O)N/N=C/c2ccc(Cl)cc2)[nH]c1=O	FLuc modulator 12µM (no result: SMN2 splice up)
CC1(C)CC(=O)c2c(O)cc(OCc3ccc([N+](=O)[O-])cc3)cc2O1	FLuc modulator 4.8µM, ELG1 genotoxic inconclusive, Rab9 prom act 3.5µM, NPC1 promoter act 2.5µM, ELG1 DNA repair inconclusive
O=C(/C(=C/c1ccc(Cl)cc1)c1nc2ccccc2[nH]1)c1cccs1	FLuc modulator inconclusive, ELG1 genotoxic inconclusive, ELG1 DNA repair 7.3µM
CCCCCCNc1nc(-c2ccc(OC)cc2)c(CCC(=O)O)s1	none
CCc1ccc(CNC(=O)c2cc(=O)[nH]c3ccc(S(=O)(=O)N4CCCCC4)cc23)cc1	none (no result: SMN2 splice up, ELG1 genotoxic, Rab9 prom act, NPC1 promoter act, ELG1 DNA repair)
Nc1ccc2oc(-c3ccc4nc[nH]c4c3)nc2c1	FLuc modulator 1.9µM, SMN2 splice up 12.6µM, ELG1 genotoxic inconclusive, Rab9 prom act inconclusive, NPC1 promoter act inconclusive, ELG1 DNA repair inconclusive
Cc1ccccc1C(=O)Nc1ccc(S(=O)(=O)N2CCCC2)cc1	none (no result: SMN2 splice up)
C=C1C=C(C(F)F)n2ncc(C(=O)NCc3ccccc3C(F)(F)F)c2N1	none (no result: SMN2 splice up, ELG1 genotoxic, Rab9 prom act, NPC1 promoter act, ELG1 DNA repair)
Cc1c([N+](=O)[O-])cc(C(=O)Oc2cccc(C(=S)N3CCOCC3)c2)cc1[N+](=O)[O-]	none
